Data as given in PubChem BioAssay (Tox21).
Values joined by “and” are separate entries in the source; they are usually repeats but may differ in a detail not shown here. Equal values may be shown once. Results filed as inconclusive are left out. Where a call stands in place of a potency, no number is given. Unmarked numbers belong to inactive results. Active and inactive are the calls of the source. Calls follow the shape of the dose curve; as a rule, active = well fitted cell-killing curve with a large enough effect in the repeat runs; inconclusive = weak or mixed curves, or effect the other way; inactive = flat fitted curve, though single readings scatter.

Legend:
[1] = cAMP Responsive Elements (CRE) small molecule antagonists, cell-based qHTS assay: qHTS cell viability counter screen (AID 2060913); also: nearly all actives have a fitted effect of over 40% in size; also: potency is read from the fitted curve at half-maximal effect
Summary of the method: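 Cytotoxicity counter screen multiplexed with the CRE-bla antagonist read: HEK293T cells in DMEM with dialyzed FBS and 25 mM HEPES were treated 3 hrs under 0.25 uM final NKH477, then viability measured by CellTiter-Glo luminescence.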

[2] = cAMP Responsive Elements (CRE) small molecule agonists, cell-based qHTS assay: qHTS cell viability counter screen (AID 2060914);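 also: viability read after 3 h of compound exposure; nearly all actives have a fitted effect of over 50% in size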
Summary of the method: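 Cells are seeded and incubated 18 h, treated with compounds in DMSO for 3 h, read for the bla reporter, then given CellTiter-Glo; luminescence is measured after 30 min at room temperature.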

| Structure (SMILES) | Potency [1] | Potency [2] | viability change, negative = cytotoxic [1] | activity change, negative = cytotoxicity [2] |
| --- | --- | --- | --- | --- |
| CSc1ccc(C=O)cc1 | inactive | inactive |  |  |
| NCCS | inactive | inactive |  |  |
| CN(C)c1ccc2nc3ccc(=[N+](C)C)cc-3sc2c1 | inactive | inactive |  |  |
| C[C@]12CC[C@H]3[C@@H](CCC4=CC(=O)CC[C@@]43C)[C@@H]1CC[C@@H]2C(=O)CO | inactive | inactive |  |  |
| CCCCCCCCCCOC(=O)c1ccccc1C(=O)OCCCCCCCC | inactive | inactive |  |  |
| CC/C=C\CC/C=C/CO | inactive | inactive |  |  |
| Nc1ccc(S(=O)(=O)c2ccc(N)cc2)cc1 | inactive | inactive |  |  |
| O=C(O)CO | inactive | inactive |  |  |
| O=C(O[C@@H](C(=O)O)[C@@H](OC(=O)c1ccccc1)C(=O)O)c1ccccc1 | inactive | inactive |  |  |
| COc1ccc([N+](=O)[O-])cc1N | inactive | inactive |  |  |
| CC(=O)CC(=O)Nc1ccc(C)cc1C | inactive | inactive |  |  |
| C=C(C)C(=O)OCC(O)CO (configuration not stated) | inactive | inactive |  |  |
| O=C(O)/C=C/C(=O)O | inactive | inactive |  |  |
| Nc1cccc([N+](=O)[O-])c1 | inactive | inactive |  |  |
| COc1ccc2c(c1)c1c3n2CCN(C)C3=NCC1 | inactive | inactive |  |  |
| CCCC(=O)OCCC(C)CCC=C(C)C (configuration not stated) | inactive | inactive |  |  |
| CCC(=O)Oc1ccc(/C(CC)=C(\CC)c2ccc(OC(=O)CC)cc2)cc1 | inactive | inactive |  |  |
| CC(=O)N(CC(=O)N(C)C)c1ccccc1 | inactive | inactive |  |  |
| CCCCCCCCCCCCCC(=O)OC(C)C | inactive | inactive |  |  |

| Structure (SMILES) | Potency [1] | Potency [2] | viability change, negative = cytotoxic [1] | activity change, negative = cytotoxicity [2] |
| --- | --- | --- | --- | --- |
| FC(F)(F)c1ccccc1Cl | inactive | inactive |  |  |
| NCCc1ccn[nH]1 | inactive | inactive |  |  |
| Cc1ccc(/C(=C\CN2CCCC2)c2ccccn2)cc1 | inactive | inactive |  |  |
| CC#C[C@]1(O)CC[C@H]2[C@@H]3CCC4=CC(=O)CCC4=C3[C@@H](c3ccc(N(C)C)cc3)C[C@@]21C | inactive | inactive |  |  |
| C=C(C)C(=O)OCCOc1ccccc1 | inactive | inactive |  |  |
| NC(=O)N/N=C/c1ccc([N+](=O)[O-])o1 | inactive | inactive |  |  |
| CCCCCCC1(C)CCC(=O)O1 (configuration not stated) | inactive | inactive |  |  |
| CC(=O)c1sc(C)nc1C | inactive | inactive |  |  |
| Cc1ccccc1C(N)=O | inactive | inactive |  |  |
| COc1cccc(OC)c1O | inactive | inactive |  |  |
| CN(C)C(=S)SC(=S)N(C)C | 62.7 µM (active) and 3.2 µM (active) | inactive |  |  |
| [O]=[Mo](=[O])=[O] |  |  | 13.7% [at 18.9 µM] | -14.6% [at 18.9 µM] |
| C#Cc1cccc(Nc2ncnc3cc(OCCOC)c(OCCOC)cc23)c1 | inactive | inactive |  |  |
| CCCC(C)CO (configuration not stated) | inactive | inactive |  |  |
| NC(=O)c1cnccn1 | inactive | inactive |  |  |
| CC(=O)[C@H]1CC[C@H]2[C@@H]3CC=C4C[C@@H](O)CC[C@]4(C)[C@H]3CC[C@]12C | inactive | inactive |  |  |
| CCC(=O)O | inactive | inactive |  |  |
| CCCC(=O)OCOC(=O)C1=C(C)NC(C)=C(C(=O)OC)C1c1cccc(Cl)c1Cl (configuration not stated) | inactive | inactive |  |  |
| COc1cc(-c2ccc(N=C=O)c(OC)c2)ccc1N=C=O | inactive | inactive |  |  |

| Structure (SMILES) | Potency [1] | Potency [2] | viability change, negative = cytotoxic [1] | activity change, negative = cytotoxicity [2] |
| --- | --- | --- | --- | --- |
| OCCCO | inactive | inactive |  |  |
| CC1(C)C(=O)N(Cl)C(=O)N1Cl | inactive | inactive |  |  |
| CCN(CC)CCNc1ccc(CO)c2sc3ccccc3c(=O)c12 | inactive | inactive |  |  |
| C1CSCCS1 | inactive | inactive |  |  |
| CC(C)C(C)C | inactive | inactive |  |  |
| Nc1cccc2c1CN(C1CCC(=O)NC1=O)C2=O (configuration not stated) | inactive | inactive |  |  |
| CCOCCOCCOC(C)=O | inactive | inactive |  |  |
| OC[C@H](Cc1cccc(O)c1)[C@H](CO)Cc1cccc(O)c1 | inactive | inactive |  |  |
| Nc1ccc(C(=O)NCC(=O)O)cc1 | inactive | inactive |  |  |
| Clc1ccc(Nc2nnc(Cc3ccncc3)c3ccccc23)cc1 | inactive | inactive |  |  |
| CC(C)(C)C(=O)CC(=O)C(C)(C)C | inactive | inactive |  |  |
| Nc1ccc(O)c(N)c1 | inactive | inactive |  |  |
| CCOc1ccc2ccccc2c1C(=O)N[C@@H]1C(=O)N2[C@@H]1SC(C)(C)[C@@H]2C(=O)O | inactive | inactive |  |  |
| COCCCN | inactive | inactive |  |  |
| CCOc1nc2cccc(C(=O)O)c2n1Cc1ccc(-c2ccccc2-c2nn[nH]n2)cc1 | inactive | inactive |  |  |
| CC(C)=CCC/C(C)=C/CO | inactive | inactive |  |  |
| O=C(O)c1ccccc1S | inactive | inactive |  |  |
| COC1=C(OC)C(=O)C(CCCCCCCCCCO)=C(C)C1=O | inactive | inactive |  |  |
